Experimental data published in PubChem BioAssay (NCI).
Compounds without any hit were thinned out: in the full panel of roughly 83,000, 20% have a hit.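 Treatment: one concentration, 48 hours, 96-well format. Scoring: percent growth, with anything below 10 considered active.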

How the values were obtained:
Assay in all cases: NCI-60 one-dose screen, 48 h (100 = growth as untreated, 0 = no growth, -100 = all killed)
Conditions in all cases: 10 µM unless noted
[1] = tested on: NCI-H23 lung
[2] = tested on: NCI-H226 lung
[3] = tested on: NCI-H322M lung
[4] = tested on: HOP-62 NSCLC
[5] = tested on: NCI-H460 lung
[6] = tested on: HOP-92 NSCLC
[7] = tested on: NCI-H522 lung
[8] = tested on: A549/ATCC NSCLC
[9] = tested on: 786-0 renal
[10] = tested on: COLO 205 colon
[11] = tested on: DU-145 prostate
[12] = tested on: K-562 leukemia
[13] = tested on: MALME-3M melanoma
[14] = tested on: MDA-MB-231 breast
[15] = tested on: RXF 393 renal
[16] = tested on: SF-268 CNS
[17] = tested on: SF-295 CNS
[18] = tested on: SF-539 CNS
[19] = tested on: UACC-257 melanoma
[20] = tested on: M14 melanoma

Measured: growth

CCOc1ccc(C(=O)O)cc1
inactive: [1] 97.6% | [2] 91.9% | [3] 108% | [4] 105% | [5] 103% | [6] 90.4% | [7] 101% | [8] 108% | [9] 101% | [10] 105% | [11] 112% | [12] 115% | [13] 118% | [14] 112% | [15] 105% | [16] 110% | [17] 94.6% | [18] 106% | [19] 104% | [20] 97.5%

CC(C)C(=O)OCCOc1ccc(C(C)(C)C)cc1
inactive: [1] 103% | [2] 99.4% | [3] 101% | [4] 102% | [5] 102% | [6] 97.7% | [7] 84.8% | [8] 88.4% | [9] 101% | [10] 108% | [11] 104% | [12] 103% | [13] 97.3% | [14] 90.5% | [15] 109% | [16] 96.1% | [17] 99.3% | [18] 99.5% | [19] 87.7% | [20] 107%

CC(C)N(C(=O)c1ccccc1)C(C)C
inactive: [1] 106% | [2] 93.6% | [3] 114% | [4] 109% | [5] 106% | [6] 97.8% | [7] 101% | [8] 98.8% | [9] 106% | [10] 114% | [11] 117% | [12] 103% | [13] 114% | [14] 119% | [15] 106% | [16] 105% | [17] 105% | [18] 98.3% | [19] 104%

O=Cc1ccc(Cl)c(Cl)c1
inactive: [1] 99.1% | [2] 98.1% | [3] 106% | [4] 97% | [5] 107% | [6] 68.5% | [7] 96.5% | [8] 102% | [9] 109% | [10] 104% | [11] 94.8% | [12] 104% | [13] 98.7% | [14] 116% | [15] 94.3% | [16] 101% | [17] 119% | [18] 117% | [19] 96.4% | [20] 102%

C=CC(C)(C)n1cc(C2=C(O)C(=O)C(c3cn(C(C)(C)C=C)c4ccccc34)=C(O)C2=O)c2ccccc21
inactive: [1] 80.7% | [2] 89.9% | [3] 89% | [4] 73.1% | [5] 89.5% | [6] 60.9% | [7] 98.2% | [8] 89.4% | [9] 87.8% | [10] 96.6% | [11] 92.9% | [12] 79.5% | [13] 90.6% | [14] 92.6% | [15] 93.2% | [16] 74.7% | [17] 83.5% | [18] 76.6% | [19] 94% | [20] 69.9%

CCC(C)C1CCC(O)CC1 (configuration not stated)
inactive: [1] 96.3% | [2] 101% | [3] 100% | [4] 110% | [5] 108% | [6] 102% | [7] 101% | [8] 103% | [9] 100% | [10] 112% | [11] 101% | [12] 99.2% | [13] 32.8% | [14] 112% | [15] 108% | [16] 99.3% | [17] 105% | [18] 94.8% | [19] 103%

COc1ccc(C(=O)C(=O)c2ccccc2)cc1
inactive: [1] 94% | [2] 91.9% | [3] 93.8% | [4] 102% | [5] 104% | [6] 90.7% | [7] 97.2% | [8] 104% | [9] 103% | [10] 112% | [11] 113% | [12] 111% | [13] 101% | [14] 101% | [15] 92.9% | [16] 105% | [17] 96.6% | [18] 117% | [19] 111%

CC1CC(C)S(=O)(=O)C1 (configuration not stated)
inactive: [1] 106% | [2] 105% | [3] 113% | [4] 115% | [5] 116% | [6] 120% | [7] 97.8% | [8] 92.6% | [9] 107% | [10] 108% | [11] 104% | [12] 92.4% | [13] 110% | [14] 115% | [15] 115% | [16] 111% | [17] 105% | [18] 104% | [19] 95.7% | [20] 111%
